An excerpt weighted towards active compounds, which were near 6.5% of everything screened.
A340 absorber: compound absorbs light at 340 nm | compound absorbance at 340 nm, fold over control | fold change at 10 µM | 65,000 tested, under 10 active | AID 708;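 active = at 10 µM dose, initial 340 nm absorbance at least 2 fold that of control wells; inactive = change under 2 fold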;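 note: initial absorbance extrapolated from kinetic A340 decline of NADH oxidation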
Spn PMK inh: S. pneumoniae PMK inhibition; purified PMK, PK/LDH-coupled NADH absorbance 340 nm; inhibition, % at 10 µM; 65,000 compounds, 0.49% hits;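 active = top-ranked compounds by inhibition in the single 10 µM screen, taking a fixed number of the strongest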;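 note: 0% = full reaction with DMSO carrier and 100% = background rate without enzyme reaction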
Spn MK inh: S. pneumoniae mevalonate kinase inhibition | 65,000 compounds, 0.48% hits | inhibition, % at 10 µM | purified MK, PK/LDH-coupled NADH absorbance 340 nm;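 active = ranked among the strongest by inhibition in the single 10 µM screen, a fixed top-ranked set picked for dose follow-up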
DPM-DC inhibit: S. pneumoniae DPM-DC inhibition; AID 556; 65,000 compounds, 0.49% hits; purified DPM-DC, PK/LDH coupled NADH fluorescence; calls only at 10 µM;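 active = the 320 compounds with the highest percent inhibition in the single-dose primary screen, excluding strongly autofluorescent ones, cut at about 32% in these data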;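 note: kinetic rate of NADH fluorescence loss reporting ADP formed by the decarboxylase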
Autofluor 339: intrinsic fluorescence of library compounds, ex339/em460 – biochemical, MLSMR library, data from DPM-DC assay, artefact control, profiling panel; compound autofluorescence, ex339/em460 nm, NADH buffer; stronger effect = higher value; 1 = no-compound wells, NADH background; 65,000 compounds, 5.5% hits; fluorescence fold increase at 10 µM; AID 709;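 active = at 10 µM, mean starting fluorescence two-fold or more over control wells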;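 note: signal is the first read of a kinetic run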
NADH enzymes: blocks coupling enzymes of NAD/NADH assays. IC50, µM (titrated, usually from 10 µM), for inactives: at the top dose inhibition. coupled PK/LDH NADH assays, four targets. AID 774. 65,000 compounds, 0.02% hits;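 active = single-dose screening hits from any of four coupled enzyme assays that gave an IC50 when retested across doses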;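 note: the DPM-DC format reads NADH fluorescence rather than 340 nm absorbance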
* hit, by the source's call; i = inactive; . = no result given; + = active, no number; [ ] = dose if it differs, or a comment.

SMILES	A340 absorber	Spn PMK inh	Spn MK inh	DPM-DC inhibit	Autofluor 339	NADH enzymes
CC(C)[C@H](NC(=O)Nc1ccc(Oc2ccccc2)cc1)C(=O)O	1.03	9.0	1.0	i	1.15	3.0%
COc1ccc2c(c1)c1ncn(Cc3ccco3)c(=O)c1n2C	1.04	9.0	7.0	.	3.73*	8.0%
Cc1ccc(S(=O)(=O)N2CCN(Cc3ccccc3C(F)(F)F)CC2)cc1	1.08	5.0	44.0*	i	1.04	16.0%
CN1CCN(S(=O)(=O)c2cccc(S(=O)(=O)c3ccc(Cl)c(Cl)c3)c2)CC1	1.05	25.0*	13.0	i	1.1	13.0%
Cc1ccc(-c2cc(-c3ccc(C)o3)nc(N)c2C#N)cc1	1.01	0.0	12.0	.	3.8*	6.0%
Cc1cc2oc(=O)cc(COC(=O)c3cccc(N(C)C)c3)c2cc1C	1.07	7.0	3.0	.	2.09*	5.0%
COc1ccc2[nH]c(=O)c(CN(CCO)C(=O)c3ccccc3F)cc2c1	1.01	9.0	9.0	i	2.91*	11.0%
CCOC(=O)c1c(-c2ccccc2)oc2ccc(O)c(CN3CCOCC3)c12	1.14	0.0	16.0	i	1.22	7.0%
Cc1ccc2oc(=O)c3cc(C(=O)N4CCN(c5ncccn5)CC4)sc3c2c1	1.14	17.0	5.0	.	2.07*	11.0%
N#Cc1c(-c2ccccc2)cc(-c2ccco2)c(C#N)c1N	1.06	0.0	8.0	.	2.26*	4.0%
CCC(=O)Oc1ccc2c(C)cc(=O)oc2c1C	0.98	12.0	7.0	+[fluoresces]	2.13*	5.0%
COc1ccc(-n2nc3cc(C)c(NC(=O)C(C)C)cc3n2)cc1	1.04	8.0	3.0	.	5.11*	6.0%
CN(C)CCNC(=O)C12CC3(C)CC(C)(CC(C)(C3)C1)C2	1.02	1.0	0.0	i	1.03	3.0%
Cc1cc(N2CCCC2)nc(-c2ccccc2O)n1	0.98	15.0	7.0	i	2.64*	14.0%
CCc1cc(=O)oc2c(CN3CCCC3)c(O)c(Cl)cc12	1.12	0.0	4.0	.	2.3*	2.0%
COc1ccc2[nH]c(=O)c(CN(CCN3CCCC3)C(=O)Nc3ccccc3Cl)cc2c1	1.01	4.0	6.0	i	3.22*	12.0%
Cc1ccc2[nH]c3c(=O)n(CCCN4CCN(C)CC4)cnc3c2c1	0.99	12.0	10.0	i	2.11*	8.0%
CCn1c(SCC(=O)Nc2nc(C)c(C(=O)OC)s2)nnc1C(C)C	0.99	9.0	9.0	i	1.08	6.0%
Cn1c(Cl)cnc1C1CC(=O)c2cc(Cl)ccc2O1 (configuration not stated)	1	5.0	10.0	i	1.1	3.0%
CCn1c(CNc2ccc(F)cc2)nnc1SCC(=O)Nc1ccc(OC)cc1OC	0.99	18.0	0.0	i	1.02	6.0%
COC(=O)COC(=O)CC(CC(N)=O)c1ccccc1 (configuration not stated)	1.02	8.0	6.0	i	1.06	5.0%
CCOc1ccc2[nH]cc(C(=O)N3CCN(CC)CC3)c(=O)c2c1	1.04	8.0	2.0	i	1.79	4.0%
COc1cc(C)c(S(=O)(=O)NCc2cccs2)cc1C	1.06	3.0	10.0	i	1.05	4.0%
COC(=O)C(C(=O)OC)C(C(C)C)C(C(=O)OC)C(=O)OC	1.03	0.0	10.0	i	1.09	4.0%
CCCCn1nnnc1SCC(=O)Nc1ccc2c(c1)OCO2	1	11.0	5.0	i	1.09	6.0%
SMILES	A340 absorber	Spn PMK inh	Spn MK inh	DPM-DC inhibit	Autofluor 339	NADH enzymes
Cn1c(=O)c2c(nc(NCCO)n2CCc2ccccc2)n(C)c1=O	1.04	11.0	7.0	i	1.16	7.0%
CCOC(=O)c1cc(C(=O)OCC)c2cc(Br)ccc2n1	1.04	5.0	14.0	i	1.08	9.0%
CCc1c(C)c2cc(Cl)c(O)c(CN3CCCCC3)c2oc1=O	1.07	8.0	0.0	.	2.33*	4.0%
N#C/C(=C(/O)COC(=O)Cc1c[nH]c2ccccc12)c1nc2ccccc2[nH]1	1.05	12.0	0.0	i	1.12	5.0%
Cc1ccc(-c2cc(C(=O)N3CCN(c4ncccn4)CC3)c3ccccc3n2)cc1	1.05	17.0	0.0	i	1.3	6.0%
CCc1cc(=O)oc2cc(OCC(=O)O)c(Cl)cc12	1.14	4.0	6.0	i	2.36*	12.0%
COC(=O)COc1ccc(S(=O)(=O)NCc2ccco2)cc1Cl	1.04	7.0	7.0	i	1.1	5.0%
COC(=O)c1cc(NCc2c(F)cccc2Cl)ccc1N1CCOCC1	1.01	10.0	4.0	+	2.62*	16.0%
COc1ccc(N(CC(=O)NC(C)(C)C)S(=O)(=O)c2ccccc2)cc1OC	1.05	7.0	5.0	i	1.14	4.0%
COc1ccc(-c2cc(-c3cccs3)c(C#N)c(SCC(=O)NCc3ccco3)n2)cc1	1.04	4.0	8.0	i	2.51*	10.0%
O=S1(=O)C=CC(N2CCOCC2)C1 (configuration not stated)	1.04	0.0	11.0	i	1.08	4.0%
CCSCc1nnc(SCC(=O)c2ccc(OC)cc2)n1C	1.04	7.0	5.0	i	1.09	5.0%
COc1ccc2nc(N3CCC(C)CC3)c(C#N)cc2c1	1	2.0	10.0	i	1.38	5.0%
CN(C(=O)CSc1nc(N)nn1-c1ccccc1)c1ccccc1	1.04	3.0	0.0	i	1.12	1.0%
Cn1ncc2c(Nc3ccc(-c4ccccc4)cc3)ncnc21	1.06	13.0	0.0	+	3.06*	16.0%
Cc1cccn2c(=O)c(C=Nc3ccc(Cl)cc3)c(NCCO)nc12	1.08	11.0	1.0	i	2.72*	10.0%
COc1ccccc1OCC(=O)NC1CCCCCC1	1.01	8.0	6.0	i	1.1	5.0%
Cc1nnc2sc(-c3cccc4ccccc34)nn12	1.03	14.0	11.0	i	2.25*	12.0%
COc1ccccc1NC(=O)c1c(NC(=O)c2ccco2)sc2c1CCC2	1.08	4.0	2.0	.	2.31*	3.0%
Cc1oc2nc(SCC(=O)N3CCCCC3)nc(N)c2c1C	1.02	0.0	9.0	i	1.1	3.0%
COc1ccc(-n2nc(C(=O)NCc3ccco3)c3c4ccccc4n(C)c3c2=O)cc1Cl	1.08	16.0	11.0	+	3.59*	20.0%
Cc1cccn2c(=O)c3cc(C(=O)NC4CCCC4)c(=N)n(C4CCCC4)c3nc12	1.02	0.0	6.0	.	2.35*	2.0%
C=C(C)CSc1nnc(-c2ccccc2)n1N	1.06	0.0	1.0	i	1.13	0.0%
N#Cc1c(N)nc(N2CCCC2)c(C#N)c1-c1ccc(Cl)cc1	1.03	8.0	3.0	i	1.09	4.0%
O=C(Nc1cc(=O)c2ccccc2o1)N1CCCCC1	1.11	0.0	11.0	i	1.18	4.0%

Source: PubChem BioAssay (SRMLSC)
